According to PubChem BioAssay:
A number with no mark means an inactive call. How the calls were made is not given here.

molecular target: Pantothenate synthetase (Mycobacterium tuberculosis (strain ATCC 25618 / H37Rv)) (UniProt P9WIL5); experiment: Recombinant Mtb pantothenate synthetase (PanC) inhibitors, coupled enzyme, confirmatory (AID 375); conditions: coupled enzyme assay; at 10 µM, stronger effect = higher value;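 further: 0% = full reaction with vehicle and 100% = no enzyme background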
Sequence (P9WIL5 whole entry, looked up): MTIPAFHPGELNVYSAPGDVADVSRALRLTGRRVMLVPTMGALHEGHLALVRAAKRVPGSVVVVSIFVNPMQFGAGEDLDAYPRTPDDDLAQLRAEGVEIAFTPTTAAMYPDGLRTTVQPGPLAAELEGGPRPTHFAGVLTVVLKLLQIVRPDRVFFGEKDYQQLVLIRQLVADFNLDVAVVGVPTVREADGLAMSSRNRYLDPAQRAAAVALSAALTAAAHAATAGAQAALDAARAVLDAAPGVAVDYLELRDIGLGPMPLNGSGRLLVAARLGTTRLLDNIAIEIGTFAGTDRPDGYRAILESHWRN

| SMILES | inhibition [%] |
| --- | --- |
| O=C(c1ccc(COc2c(F)c(F)c(F)c(F)c2F)o1)N1CCOCC1 | 4 |
| COc1ccc(C(C)NC(=O)c2ccoc2C)cc1OC (stereo not given) | 5 |
| Cc1ccc(S(=O)(=O)N[C@@H](C)C(=O)N2CCC(C(=O)N3CCC[C@H]3C(=O)O)CC2)cc1 | 0 |
| Cc1ccc(S(=O)(=O)N(C)CC(=O)NC2CCCC2)cc1 | 0 |
| c1cncc(C2Nc3ccccc3-c3nc4ccccc4n32)c1 (stereo not given) | 7 |
| COc1ccc(CCNC(=O)CCN2C(=O)C3CC=CCC3C2=O)cc1OC (stereo not given) | 0 |
| O=c1c2ccc(-c3nnc4n3-c3ccccc3SC4)cc2nc2n1CCCCC2 | 0 |
| O=C(c1ccccc1)c1ccncc1 | 10 |
| Clc1ss/c(=N\c2ccccn2)c1Cl | 0 |
| CCc1cc2c(NCCC(=O)O)ncnc2s1 | 1 |
| CCC(=O)N1CCN=C1SCc1ccc(Cl)cc1 | 0 |
| Cc1ccc(-c2nc3cnccn3c2Nc2ccc3c(c2)OCO3)o1 | 2 |
| CC1(C)CC(=O)C(CC(=O)NC(=O)NCc2ccccc2)=C(O)C1 | 0 |
| O=C(COC(=O)CSc1nnc(-c2ccc(Cl)cc2)o1)NCc1ccc2c(c1)OCO2 | 12 |
| CC1CCCCC1NC(=O)Cn1nnc(-c2ccc(Cl)cc2)n1 (stereo not given) | 1 |
| CCCNC(=O)c1cc(S(=O)(=O)N2CCc3ccccc32)ccc1F | 0 |
| CCCn1nc(NC(=O)c2cccs2)c2cc3cc(OC)ccc3nc21 | 0 |
| CC(CCc1ccccc1)NCC(O)c1ccc(O)c(C(N)=O)c1 (stereo not given) | 2 |
| C=CCOC(=O)CC(NC(=O)c1ccccc1)c1ccccc1 (stereo not given) | 0 |
| CCOC(=O)c1cccc(NC(=O)CSc2nc3ccccc3c(=O)n2CC)c1 | 0 |

| SMILES | inhibition [%] |
| --- | --- |
| Cc1ccsc1C(C(=O)NC1CCCCC1)N(C(=O)Cc1cccs1)C1CC1 (stereo not given) | 0 |
| Cn1c(SCc2nnc3n2CCCCC3)nc2ccccc21 | 0 |
| O=C(O)c1ccc(COc2c(F)c(F)c(F)c(F)c2F)o1 | 0 |
| O=c1ccc(S(=O)(=O)N2CCC(Cc3ccccc3)CC2)c[nH]1 | 0 |
| O=c1c2ccccc2nc(SCc2nc(-c3ccccc3)no2)n1-c1ccc(F)cc1 | 0 |
| O=C(Nc1ccon1)c1csc2c1CCCC2 | 6 |
| Cc1ccc2nc(-c3ccccn3)cc(C(=O)N3CCN(c4ncccn4)CC3)c2c1 | 3 |
| O=C(c1ccc2nc(N3CCOCC3)sc2c1)N1CCCC1 | 13 |
| c1ccc(N2CCN(Cc3cn4cccnc4n3)CC2)cc1 | 3 |
| CCOC(=O)C1CCN(CC(=O)c2c(C)[nH]c3ccccc23)CC1 | 1 |
| C=CCSc1nnc(Cc2c(C)[nH]c3ccccc23)o1 | 0 |
| CCOC(=O)/C=C(\C)Sc1cc(=O)oc2ccccc12 | 6 |
| CCC1Oc2ccc(C)cc2N(CC(=O)N(Cc2cccnc2)Cc2ccc(C)o2)C1=O (stereo not given) | 4 |
| S=C(N=Nc1ccccc1)NNc1ccccc1 | 0 |
| COc1ccc(N2CCN(c3ccc(NC(=O)C4CCCCC4)cc3C#N)CC2)cc1 | 0 |
| CCOC(=O)N1CCN(C(=O)c2n[nH]c(=O)c3ccccc23)CC1 | 2 |
| O=C(O)CCc1cc(I)c(Oc2ccc(O)c(I)c2)c(I)c1 | 8 |
| NC(=O)c1c(NC(=O)Cc2cccs2)sc2c1CCC2 | 0 |
| CCOC(=O)c1[nH]c(=O)c2ccccc2c1O | 0 |
| COc1cccc(N2CCN(c3ncnc4c3[nH]c3ccc(F)cc34)CC2C)c1 (stereo not given) | 0 |
